# High-throughput results deposited in PubChem BioAssay by National Center for Advancing Translational Sciences (NCATS).
# AmpC inh detg: blocks E. coli AmpC beta-lactamase in detergent assay; AmpC hydrolysis of nitrocefin, absorbance 480 nm, 0.01% Triton; 370,000 tested, 0.041% active; P00811; Potency, µM (titrated, usually from 114 µM), for the others: top-dose activity change, negative = inhibition, usual class: inhibitors;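 also: potency is read from the fitted curve at half-maximal effect; 0% = no-compound wells and -100% = no-enzyme wells; nearly all actives have a fitted effect of over 25% in size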
# Target sequence (P00811 whole entry, looked up): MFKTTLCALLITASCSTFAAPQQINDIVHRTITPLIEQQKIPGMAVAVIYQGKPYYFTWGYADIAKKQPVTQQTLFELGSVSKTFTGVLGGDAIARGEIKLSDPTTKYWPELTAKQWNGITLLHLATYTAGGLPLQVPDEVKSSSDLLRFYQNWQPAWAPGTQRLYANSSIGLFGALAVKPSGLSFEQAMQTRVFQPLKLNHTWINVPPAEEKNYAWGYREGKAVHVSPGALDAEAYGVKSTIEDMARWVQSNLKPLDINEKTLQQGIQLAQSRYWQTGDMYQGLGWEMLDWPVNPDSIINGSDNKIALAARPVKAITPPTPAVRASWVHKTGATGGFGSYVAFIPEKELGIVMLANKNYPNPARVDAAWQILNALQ
#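 20 mM phosphate pH 7.0 + 0.01% (detergent screen) or 0.0001% Triton X-100; 5.3 nM AmpC reagent; cpd preinc 15 min RT; nitrocefin (800 uM stock) to start; A480 q20 s × 4 min; Activity was normalised to no-enzyme and no-compound control wells.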
# Shiga inhibitor: inhibitors of Shiga toxin in Vero cells | 290,000 tested, 9.2% active | Vero cells, Shiga toxin protein synthesis inhibition reporter | inhibition, % at 38.7 µM; in the data active = inhibition mostly above about 28%, no sharp cut-off; inactive = mostly below about 43%; also: 0% is about no effect
# AmpC inh no detg: AmpC beta-lactamase inhibition without detergent | P00811 | AmpC nitrocefin hydrolysis, absorbance 480 nm, 0.0001% Triton | Potency, µM (titrated, usually from 57.1 µM), inactives show at the top dose activity change, negative = inhibition, usual class: inhibitors | 330,000 tested, 0.52% active;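 also: potency is read from the fitted curve at half-maximal effect; plate controls were no compound for no effect and no enzyme for full effect; nearly all actives have a fitted effect of over 20% in size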
#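 20 mM phosphate pH 7.0 + 0.01% (detergent screen) or 0.0001% Triton X-100; 5.3 nM AmpC reagent; cpd preinc 15 min RT; nitrocefin (800 uM stock) to start; A480 q20 s × 4 min; Activity was normalised to no-enzyme and no-compound control wells.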
# NS1 inh: blocks influenza NS1 protein function; AID 2326; 270,000 tested, 0.4% active; Potency, µM (doses to about 46.1 µM), for the others: at the top dose activity, positive = more growth; calls by dose curve; also: potency is read from the fitted curve at half-maximal effect; actives are rising curves; nearly all actives have a fitted effect of over 50% in size
#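 OD600 was taken as the measure of yeast growth restored by compound in an NS1-expressing S. cerevisiae strain. Cells had been washed out of glucose medium and diluted 1:100 into galactose -URA medium, pH 6.0.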
# Cycloheximide cs: affects cycloheximide protein synthesis inhibition readout, counter-screen; cell reporter, cycloheximide protein synthesis inhibition counterscreen; max response, %; 300,000 tested, 12% active; AID 2314; in the data active = max response mostly above about 13%, no sharp cut-off; inactive = mostly below about 14%; also: read at 38.3 µM for the half of the compounds with a filed dose; 0% is about no effect
# * = called active by the depositor; ? = inconclusive; nt = not tested or not shown; + = active, no number; [ ] = another dose, or the depositor's remark. The sample as a whole holds a higher share of hits than the screen did. Unless noted, calls follow the shape of the dose curve; as a rule, active = well fitted curve in the direction sought with a large enough effect; inconclusive = small, poorly fitted or top-dose-only effect, or another doubt; inactive = no such curve, though single readings can be large; an effect the other way counts as inactive or inconclusive.
SMILES,AmpC inh detg,Shiga inhibitor,AmpC inh no detg,NS1 inh,Cycloheximide cs
Cc1cc(-c2nnc(CCC(=O)N(C)Cc3ccsc3)o2)no1,-4%,34,12%,4%,21*
CCCCOc1ccc(C2C(C(=O)c3cccs3)=C(O)C(=O)N2CCN2CCOCC2)cc1 (stereo not drawn),-7%,-1,3%,-6%,7
Clc1cccc(/C=N/Nc2nc(Cl)nc3ccccc23)c1,-1%,122*,-29%,14%,48*
CCCNC(=O)CSc1c(CCC)cnc2c1c(=O)n(C)c(=O)n2C,1%,nt,nt,nt,nt
COc1ccc(NC(=O)CCn2cccn2)cc1OC,0%,nt,nt,nt,nt
Cc1nc(N2CCCC2)c2c(C(=O)N3CCN(c4cc(Cl)ccc4C)CC3)c(C)oc2n1,-1%,nt,nt,nt,nt
Nc1c(C(=O)N2CCCC2)sc2nc(-c3ccccc3)ccc12,2%,75*,69%,0%,39*
COc1ccc(C(=O)CCNc2ccc3c(c2)OCCO3)cc1,-15%,59*,-5%,nt,27
[O-][n+]1c(/C=C/c2ccccc2)ccc2ccccc21,?,31*,-22%,-27%,29*
CC1CCN(c2ncnc3c2cnn3-c2ccccc2)CC1,-13%,75*,-3%,-54%,42*
CSc1nc(N)nc(SC2C=CCCC2)c1C#N (stereo not drawn),7%,60,-36%,2%,26*
COc1cccc(-c2nnc(SCC(=O)N3CCOCC3)o2)c1,-8%,32,3%,-4%,22*
Cc1ccc(-n2c(N)cc(=O)nc2SCC(=O)NC2CCCCC2)cc1C,0%,-8,25%,1%,1
O=C(O)CNC(=O)/C=C/c1c(Cl)cccc1Cl,?,22,-14%,nt,10
O=C(N/N=C/c1ccccc1[N+](=O)[O-])c1cccs1,-1%,88*,-33%,-7%,41*
Cc1cc(C(=O)OCC(=O)c2cccs2)ccc1[N+](=O)[O-],-9%,nt,-28%,nt,nt
CCOC(=O)c1ccc(NC(=S)N2CCSC2c2ccc(OC)cc2)cc1 (stereo not drawn),?,23*,-34%,1%,26*
O=C(CNC(=S)NC(=O)c1cccc([N+](=O)[O-])c1)c1ccccc1,-8%,-5,13µM*,12%,4
CC(=O)N(/C=C1\SC(=S)N(c2ccccc2)C1=O)c1ccccc1,-2%,40,-19%,4%,9
CC(=O)Nc1ccc2nc(C3CC3)n(Cc3ccc(Cl)cc3)c(=O)c2c1,3%,49*,-10%,nt,23*
O=C(N/N=C/c1ccc[nH]1)c1c[nH]c2ccccc12,-8%,111*,-26%,16%,52*
N#Cc1ccc(Sc2ccccn2)c([N+](=O)[O-])c1,3%,2,-7%,0%,0
O=C(CCCc1c[nH]c2ccccc12)Nc1ncccc1O,?,20,-10%,-11%,-3
CCn1c(C)nc2cc(C(=O)N/N=C/c3ccccc3C)ccc21,?,133*,-18%,-4%,41*
CCn1c(=O)c2sccc2n2c(CCCC(=O)Nc3ccc(Oc4ccccc4)cc3)nnc12,7%,nt,nt,nt,nt
SMILES,AmpC inh detg,Shiga inhibitor,AmpC inh no detg,NS1 inh,Cycloheximide cs
C(=N\N1CCOCC1)/c1cn(-c2ccccc2)nc1-c1ccccc1,-9%,35,109%,nt,22*
CNS(=O)(=O)c1cn(CC(=O)N2CCN(c3cccc(Cl)c3)CC2)cc1S(=O)(=O)NC,21%,nt,nt,nt,nt
CC1CN(C(=O)Nc2ccc3snnc3c2)c2ccccc21 (stereo not drawn),?,36*,?,-36%,27*
Cc1nnc(NC(=O)c2cccc(F)c2)s1,-1%,-3,1%,-10%,7
O=C(/C=C\Nc1ccc(Br)cc1)c1cccnc1,?,76*,-12%,9%,57*
Cc1cc(C)c2nc(N3CCC(C(=O)NCCCN4CC(C)CC(C)C4)CC3)sc2c1 (stereo not drawn),1%,-9,17%,nt,-2
CCOC(=O)c1c(NC(=O)COc2cccc(C)c2C)sc2c1CCC(CC)C2 (stereo not drawn),15%,nt,nt,nt,nt
CCN/N=C(\Cc1nc2ccccc2[nH]1)c1ccccc1,1%,58,-28%,1%,20*
Cc1ccc(Cl)cc1NC(=O)c1cnn2c(C(F)F)cc(-c3ccccc3)nc12,6%,nt,nt,nt,nt
CC1=C(C(=O)OCc2ccc(C)cc2)C(c2cccc(F)c2F)CC(=O)N1 (stereo not drawn),-3%,nt,nt,nt,nt
CCC1CCCCN1C(=O)c1ccc(OC)c(OC2CCN(C(C)C)CC2)c1 (stereo not drawn),-4%,-7,39%,-3%,-2
Cn1c(CCNC(=O)c2ccco2)nc2cc(NC(=O)c3ccccc3)ccc21,0%,80*,-31%,-7%,36*
Cc1nnc(NCc2ccco2)s1,-3%,-13,-20%,1%,3
COC1CCN(C(=O)c2ccc3oc(Cc4ccc(Cl)cc4)nc3c2)CC1,0%,-4,118%,-14%,10
Cc1ccnc2ccc(-c3nc4ccccc4o3)cc12,3%,55*,-7%,-40%,21*
COc1ccc(/C=N/Nc2nc(=O)[nH]nc2C)cc1OC,-2%,66*,5%,3%,33*
c1ccc(-c2nnc(CSc3ccc4c(c3)OCCO4)o2)cc1,-18%,29*,-6%,nt,19*
Cc1ccc(NC(=O)c2ccncc2)cc1[N+](=O)[O-],?,16,-2%,12%,19*
O=C(CC(=O)c1ccccc1)Nc1cccnc1,?,11,2%,16%,24*
COc1cc(/C=N/NC(=O)c2ccccn2)ccc1OC(=O)c1cccs1,?,67*,50%,-12%,37*
COc1ccc2c(c1)oc(=O)c1c3ccccc3[nH]c21,-8%,57*,-4%,-3%,62*
O=C1CCN(CCc2ccccc2)CCN1[C@H](CO)c1ccccc1,?,-4,42%,22%,-1
O=C(CSc1ncc2c(n1)-c1cc(Cl)ccc1N(Cc1ccccc1F)S2(=O)=O)Nc1cccc(C(F)(F)F)c1,6%,nt,nt,nt,nt
COc1ccccc1NC(=O)Nc1ccc(F)c(F)c1,-1%,81*,-5%[2.29 µM],-4%,66*
CCc1c(C)sc(NC(=O)CN2CCN(C(=O)c3ccco3)CC2)c1C(=O)OC,3%,37,189%,-75%,16*
c1ccc(Nc2scc(-c3ccccc3)[n+]2Cc2ccco2)cc1,5%,158*,-19%,nt,52*
O=C(O)CCC(=O)N1N=C(c2ccccc2)CC1c1ccc2nccnc2c1 (stereo not drawn),-16%,-7,-19%,1%,7
O=C(O)c1cccc(NC(=S)N/N=C/c2cccc(O)c2)c1,-11%,21,-29%,nt,14
COc1ccc(-n2nc(C(=O)NCC(=O)N3CCN(c4ccccc4)CC3)c3ccccc3c2=O)cc1OC,-9%,43*,159%,2%,22*
N#Cc1ccc2c(c1)C[C@]1(c3ccsc3)Oc3c(c(=O)oc4ccccc34)C2O1,-3%[22.9 µM],+,5µM*,19%,24*
